Source: PubChem BioAssay AID1159580 (chemical genetic matrix, 2015)
Hit rate of the full screen: of about 5,500 compounds, about 2,000 (36%) were called active. Not shown: some 18% with an inconclusive outcome. Cut-off read from the data, not from the text of the source: active = normalized growth mostly below about 0.91 (no sharp cut-off); inconclusive = no clear call, values can overlap the other calls; inactive = mostly above about 0.92. The list shows a part of the results.

Assay: chemical genetic growth profiling, strain panel (AID 1159580);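 note: tested at 20 µM; growth read once vehicle control cultures reached saturation at 30 °C; 1 = growth at the plate median or of vehicle wells; lower values mean less growth of the strain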
Conditions: growth OD

Measured: normalized growth

CC(=O)N=c1sc(S(N)(=O)=O)nn1C
inactive: S. cerevisiae deletion strains, locus YJR075W, strain HOC1, hits give low values 1 | S. cerevisiae deletion strains, locus YKL009W, strain mrt4, hits give low values 1 | S. cerevisiae deletion strains, locus YKL068W, hits give low values 1 | S. cerevisiae deletion strains, locus YKL085W, strain MDH1 (second series), hits give low values 1.01 | S. cerevisiae deletion strains, locus YKL085W, strain MDH1, hits give low values 1.01 | S. cerevisiae deletion strains, locus YKL160W, strain elf1, hits give low values 1.01 | S. cerevisiae deletion strains, locus YKL190W, strain CNB1, hits give low values 1.01 | S. cerevisiae deletion strains, locus YKR001C, strain vps1, hits give low values 0.998 | S. cerevisiae deletion strains, locus YKR026C, strain gcn3, hits give low values 1.01 | S. cerevisiae deletion strains, locus YKR091W, strain srl3, hits give low values 1 | S. cerevisiae deletion strains, locus YLL001W, strain dnm1, hits give low values 1.01 | S. cerevisiae deletion strains, locus YLL026W, hits give low values 1.01 | S. cerevisiae deletion strains, locus YLL041C, strain sdh2, hits give low values 1.01 | S. cerevisiae deletion strains, locus YLR027C, strain aat2, hits give low values 1.01 | S. cerevisiae deletion strains, locus YLR039C, strain RIC1, hits give low values 1.02 | S. cerevisiae deletion strains, locus YLR058C, strain SHM2, hits give low values 1.01 | S. cerevisiae deletion strains, locus YLR102C, strain apc9, hits give low values 1 | S. cerevisiae deletion strains, locus YLR113W, strain HOG1, hits give low values 1.07 | S. cerevisiae deletion strains, locus YLR221C, strain rsa3, hits give low values 1 | S. cerevisiae deletion strains, locus YLR258W, strain gsy2, hits give low values 1.01 | S. cerevisiae deletion strains, locus YLR262C, strain YPT6 (second series), hits give low values 1.02 | S. cerevisiae deletion strains, locus YLR262C, strain YPT6, hits give low values 1.04 | S. cerevisiae deletion strains, locus YLR268W, strain sec22, hits give low values 1 | S. cerevisiae deletion strains, locus YLR320W, strain mms22, hits give low values 1.04 | S. cerevisiae deletion strains, locus YLR330W, strain CHS5, hits give low values 1.01 | S. cerevisiae deletion strains, locus YLR342W, strain FKS1 (second series), hits give low values 1.08 | S. cerevisiae deletion strains, locus YLR342W, strain FKS1, hits give low values 1.02 | S. cerevisiae deletion strains, locus YLR357W, strain rsc2, hits give low values 1.03 | S. cerevisiae deletion strains, locus YLR370C, strain arc18, hits give low values 1.01 | S. cerevisiae deletion strains, locus YLR371W, strain rom2, hits give low values 1.02 | S. cerevisiae deletion strains, locus YLR384C, strain iki3, hits give low values 1 | S. cerevisiae deletion strains, locus YLR418C, strain cdc73, hits give low values 1.04 | S. cerevisiae deletion strains, locus YML016C, strain PPZ1, hits give low values 1.01 | S. cerevisiae deletion strains, locus YML032C, strain rad52, hits give low values 0.993 | S. cerevisiae deletion strains, locus YML120C, strain ndi1, hits give low values 1 | S. cerevisiae deletion strains, locus YML124C, strain tub3, hits give low values 1.01 | S. cerevisiae deletion strains, locus YMR058W, strain fet3, hits give low values 1.01 | S. cerevisiae deletion strains, locus YMR078C, strain ctf18, hits give low values 1.01 | S. cerevisiae deletion strains, locus YMR125W, strain sto1, hits give low values 1.01 | S. cerevisiae deletion strains, locus YMR129W, hits give low values 1.01 | S. cerevisiae deletion strains, locus YMR205C, strain PFK2, hits give low values 1.01 | S. cerevisiae deletion strains, locus YMR223W, strain ubp8, hits give low values 1.03 | S. cerevisiae deletion strains, locus YMR231W, strain pep5, hits give low values 1.01 | S. cerevisiae deletion strains, locus YMR307W, strain GAS1, hits give low values 1.03 | S. cerevisiae deletion strains, locus YNL067W, strain RPL9B, hits give low values 0.988 | S. cerevisiae deletion strains, locus YNL071W, strain lat1, hits give low values 1.01 | S. cerevisiae deletion strains, locus YNL128W, strain TEP1, hits give low values 1.04 | S. cerevisiae deletion strains, locus YNL153C, strain GIM3, hits give low values 0.979 | S. cerevisiae deletion strains, locus YNL183C, strain NPR1, hits give low values 0.984 | S. cerevisiae deletion strains, locus YNL209W, strain ssb2, hits give low values 1.01 | S. cerevisiae deletion strains, locus YNL233W, strain BNI4, hits give low values 0.967 | S. cerevisiae deletion strains, locus YNL248C, strain rpa49, hits give low values 1.02 | S. cerevisiae deletion strains, locus YNL250W, strain rad50, hits give low values 1.04 | S. cerevisiae deletion strains, locus YNL271C, strain bni1, hits give low values 1 | S. cerevisiae deletion strains, locus YNL298W, strain CLA4, hits give low values 1.01 | S. cerevisiae deletion strains, locus YNL307C, strain MCK1, hits give low values 1.02 | S. cerevisiae deletion strains, locus YNL322C, strain KRE1 (second series), hits give low values 1.01 | S. cerevisiae deletion strains, locus YNR049C, strain mso1, hits give low values 1.01 | S. cerevisiae deletion strains, locus YNR052C, strain pop2, hits give low values 1.02 | S. cerevisiae deletion strains, locus YOL006C, strain TOP1, hits give low values 0.974 | S. cerevisiae deletion strains, locus YOL012C, strain htz1 1.13 | S. cerevisiae deletion strains, locus YOL147C, strain pex11, hits give low values 1.01 | S. cerevisiae deletion strains, locus YOR001W, strain rrp6, hits give low values 1.01 | S. cerevisiae deletion strains, locus YOR061W, strain CKA2, hits give low values 1.01 | S. cerevisiae deletion strains, locus YOR069W, strain VPS5, hits give low values 1.01 | S. cerevisiae deletion strains, locus YOR070C, strain gyp1, hits give low values 1.02 | S. cerevisiae deletion strains, locus YOR080W, strain dia2, hits give low values 1.02 | S. cerevisiae deletion strains, locus YOR083W, strain WHI5, hits give low values 1.01 | S. cerevisiae deletion strains, locus YOR106W, strain vam3, hits give low values 1.01 | S. cerevisiae deletion strains, locus YOR136W, strain idh2, hits give low values 0.997 | S. cerevisiae deletion strains, locus YOR144C, strain elg1, hits give low values 0.997 | S. cerevisiae deletion strains, locus YOR184W, strain ser1, hits give low values 1.02 | S. cerevisiae deletion strains, locus YOR231W, strain MKK1, hits give low values 1.08 | S. cerevisiae deletion strains, locus YOR265W, strain rbl2, hits give low values 1.01 | S. cerevisiae deletion strains, locus YOR270C, strain vph1, hits give low values 1.02 | S. cerevisiae deletion strains, locus YOR290C, strain snf2, hits give low values 1.03 | S. cerevisiae deletion strains, locus YOR316C, strain cot1, hits give low values 1 | S. cerevisiae deletion strains, locus YPL051W, strain arl3, hits give low values 1.01 | S. cerevisiae deletion strains, locus YPL055C, strain LGE1, hits give low values 0.939 | S. cerevisiae deletion strains, locus YPL078C, strain atp4, hits give low values 1.01 | S. cerevisiae deletion strains, locus YPL106C, strain sse1, hits give low values 1.03 | S. cerevisiae deletion strains, locus YPL240C, strain hsp82, hits give low values 1.01 | S. cerevisiae deletion strains, locus YPL241C, strain CIN2, hits give low values 1.01 | S. cerevisiae deletion strains, locus YPL256C, strain CLN2, hits give low values 1.08 | S. cerevisiae deletion strains, locus YPR119W, strain clb2, hits give low values 1 | S. cerevisiae deletion strains, locus YPR141C, strain kar3, hits give low values 1.01 | S. cerevisiae deletion strains, locus YPR163C, strain tif3, hits give low values 1.01 | S. cerevisiae deletion strains, locus YPR167C, strain met16, hits give low values 1 | S. cerevisiae deletion strains, strain wtn01, hits give low values 1 | S. cerevisiae strains, strain wild type, hits give low values 1
